# Measurements from PubChem BioAssay AID504401 (The Scripps Research Institute Molecular Screening Center, 2011).
# A number with no mark means an inactive call. The rule behind the calls is not given here.
# System: Phorbol Ester
# Experiment: CYP450 and receptor off-target profile – biochemical, Ricerca HitProfilingScreen, selectivity assay for GPR7 antagonist project, late-stage follow-up (AID 504401)
# Settings: Ricerca radioligand binding and CYP450 panel, at 10 µM, active compounds read high
smiles,measurement,value
COc1ccc(Oc2c(Cl)cnn(-c3cc(C)cc(C)c3)c2=O)cc1,inhibition,-15%
